Assay results reported in PubChem BioAssay (NCI).
The panel holds about 83,000 compounds, 20% with a hit somewhere; the sample as a whole holds those more often.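 Testing used 96-well plates and a 48-hour single-concentration exposure. Example: -40 means 40% of the starting cells died.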 Activity calls are given as the source filed them.

test system: HCC-2998 colon; assay: NCI-60 one-dose screen, 48 h (100 = growth as untreated, 0 = no growth, -100 = all killed); conditions: 10 µM unless noted
Description: Growth inhibition of the HCC-2998 human tumor cell line is measured as a screen for anti-cancer activity. Cells are grown in 96 well plates and exposed to the test compound for 48 hours. Compounds are tested at a single concentration, which is 10^-5 M for most compounds. The reported endpoint is percent growth (GI% or GIPRCNT), where numbers from 0 - 100% represent growth inhibition, and numbers from -100% - 0 represent cell death. For example, a value of 40 represents 60% growth inhibition. A value of 0 means no net growth occurred over the course of the experiment. A value of -40 indicates 40% of cells at the beginning of the experiment died by the end of the experiment. A value of -100 means all cells are dead at the end of the experiment.
NCI-60 Human Tumor Cell Lines Screen was performed using the standard one-dose NCI protocol, which is described in more detail at https://dtp.cancer.gov/discovery_development/nci-60/default.htm.
Compounds with GIPRCNT values below 10 were considered active. Activity score was based on GIPRCNT using the following formula: […]
Score is 0 for GIPRCNT values of 100 or above, 50 for GIPRCNT values of 0, and 100 for GIPRCNT values of -100.

Q: CCOC(C)(c1ccc(Cl)cc1)C1CCNCC1 (stereo not given) was tested. Which growth did it give?
A: 89.4% (inactive)

Q: COc1cc(C2CC(c3cccc(Nc4ccnc5cc(Cl)ccc45)c3)=NN2c2ccc(Cl)cc2)cc(OC)c1OC (stereo not given) was tested. Which growth did it give?
A: 87.3% (inactive)

Q: How did the growth turn out when O=C(CCc1nc2sc3c(c2c(=O)[nH]1)CCC3)NCc1cn(-c2ccccc2)nc1-c1ccccc1 was run?
A: 87.5% (inactive)

Q: How did the growth turn out when COC(=O)CNS(=O)(=O)c1ccc2c(c1)Cc1cc(S(=O)(=O)NCC(=O)OC)ccc1-2 was run?
A: 111% (inactive)

Q: For C/C(=N\OC(=O)Nc1cccc(Cl)c1)c1ccccc1, which growth is on record?
A: 116% (inactive)

Q: COc1cc2nccc(Oc3ccc(NC(=O)C4(C(=O)Nc5ccc(F)cc5)CC4)cc3)c2cc1O was tested. Which growth did it give?
A: 79.3% (inactive)

Q: With CC1CCN(Cc2ccc(NC(=O)c3cc4ccc5cccnc5c4[nH]3)cc2)CC1 as the compound, how does the growth read?
A: 17.5% (inactive)

Q: For CCOC(=O)C(Nc1ccccc1)C(=O)OCC, which growth is on record?
A: 103% (inactive)

Q: With OC(c1cc2c(Cl)cc(Cl)cc2c2cc(C(F)(F)F)ccc12)C1CCCCN1 (stereo not given) as the compound, how does the growth read?
A: -73.5% (active)

Q: CNCc1cccc2c1OCCOCCOCCC(C)S(=O)(=O)c1ccc(cc1)-c1cnc(N)c(n1)C(=O)N2 (stereo not given) was tested. Which growth did it give?
A: 79% (inactive)

Q: With CC(C)[C@H](CN)NC[C@H](C)NS(=O)(=O)c1ccc(C(C)(C)C)cc1 as the compound, how does the growth read?
A: 105% (inactive)

Q: How did the growth turn out when CS(=O)(=O)Nc1cc(-c2cc3ncc(C#N)c(Nc4ccc(Oc5ccccc5)c(Cl)c4)c3s2)cnc1Cl was run?
A: 64.5% (inactive)

Q: With CCN(CC)CCCC(C)Nc1cnc(C(=O)Nc2cc(C)cc3cccnc23)cn1 (stereo not given) as the compound, how does the growth read?
A: 89.8% (inactive)

Q: CCCCCNCCCCCNc1cc(OC)cc2cccnc12 was tested. Which growth did it give?
A: 93.4% (inactive)

Q: How did the growth turn out when COc1cc(C2CC(c3ccc(Cl)cc3)=NN2C=O)ccc1OS(=O)(=O)c1ccc(C)cc1 (stereo not given) was run?
A: 104% (inactive)

Q: How did the growth turn out when COc1cc(-c2nc(-c3nc4cc(C(=O)c5ccccc5)ccc4[nH]3)cc3c2[nH]c2ccccc23)cc(OC)c1OC was run?
A: 104% (inactive)

Q: For CCOC(=O)C(=CNc1ccccc1Cl)C(=O)OCC, which growth is on record?
A: 102% (inactive)

Q: COc1ccc(-c2[nH]nc(N)c2-c2cc(OC)c(OC)c(OC)c2)cc1 was tested. Which growth did it give?
A: 1.36% (active)

Q: Which growth does the source give for C=C(C)[C@@H]1CC[C@]2(C)[C@H](CC=C3[C@@H]4C[C@](C)(C(=O)N5CCN(C)CC5)CC[C@]4(C)CC[C@]32C)[C@@]1(C)CCC#N here?
A: 70.6% (inactive)

Q: How did the growth turn out when COc1ccc(-c2nnc(SCC(=O)Nc3ccc(C(=O)/C=C/c4ccc(Cl)cc4)cc3)n2-c2ccccc2)cc1 was run?
A: 103% (inactive)

Q: With O=C(NCC(c1ccsc1)N1CCCCCC1)c1ccc(C(F)(F)F)cc1 (stereo not given) as the compound, how does the growth read?
A: 102% (inactive)

Q: How did the growth turn out when CC(=O)N1N=C(c2ccc(C)cc2)CC1c1cn(-c2ccccc2)nc1-c1cccc(Nc2ccnc3cc(Cl)ccc23)c1 (stereo not given) was run?
A: 102% (inactive)

Q: O=C(c1ccc(C(F)(F)F)c(Cl)c1)N(Cc1ccc(Cl)cc1)c1ccc(-c2cc(C(F)(F)F)[nH]n2)c(O)c1 was tested. Which growth did it give?
A: 13.6% (inactive)

Q: Which growth does the source give for CCSc1ccc([C@@H]2[C@@H](N)C(=O)N2c2cc(OC)c(OC)c(OC)c2)cc1 here?
A: 31.2% (inactive)

Q: For COc1cccc(NC(=O)[C@H](C(C)C)n2c(=O)[nH]c3ccccc3c2=O)c1, which growth is on record?
A: 96.3% (inactive)

Q: With Cc1cc(C)c([O-])c(CN(C)CCN(C)Cc2cc(C)cc(C)c2[O-])c1.O=C([O-])c1cccc(C(=O)[O-])n1.[Ti+4] as the compound, how does the growth read?
A: 5.25% (active)

Q: For COc1ccc2[nH]c(C(=O)OCc3ccc4c(Br)cc(Br)c(O)c4n3)cc2c1, which growth is on record?
A: -77.7% (active)

Q: COc1cc2c(cc1I)-c1c(cc(OC)c(OC)c1OC)CC[C@@H]2NC(C)=O was tested. Which growth did it give?
A: 0.415% (active)

Q: For COC1=CC(c2ccc[nH]2)=N/C1=C\c1[nH]c(C)c(C(=O)CCCCCCCCC(=O)O[C@H]2CC[C@H]3C4CCc5cc(O)ccc5C4CC[C@]23C)c1C (stereo not given in full), which growth is on record?
A: 26.2% (inactive)

Q: For COc1cc(/C=C/c2ccc3c(Br)cc(Br)c(O)c3n2)ccc1O, which growth is on record?
A: 35% (inactive)

Q: How did the growth turn out when Cc1cc(C)cc(CCCCCCCCCCCCCCCCCC(=O)O)c1 was run?
A: 102% (inactive)

Q: CC1=NOCC(=O)N1 was tested. Which growth did it give?
A: 116% (inactive)

Q: With COc1ccc(-c2nsc3c2NC(=O)CC3c2cccc(F)c2)cc1 (stereo not given) as the compound, how does the growth read?
A: 78.5% (inactive)

Q: For O=C(CCCCCCc1nc2ccc(Br)cc2[nH]1)NO, which growth is on record?
A: -51.7% (active)

Q: Which growth does the source give for COc1ccc(/C=C(/C(=O)N2CCN(c3ccccc3)CC2)c2cc(OC)c(OC)c(OC)c2)cc1O here?
A: 28.6% (inactive)

Q: For O=[N+]([O-])c1cc(F)c2cccnc2c1O, which growth is on record?
A: 96.2% (inactive)

Q: For CC(C)NC(=O)OCC#CCOC(=O)NC(C)C, which growth is on record?
A: 103% (inactive)

Q: With COc1ccc(/C(=C\c2ccc3c(c2)OCO3)C(=O)Nc2nc3ccc(F)cc3s2)cc1OC as the compound, how does the growth read?
A: 109% (inactive)

Q: COc1cc2nccc(Oc3ccc(NC(=O)C4(C(=O)Nc5ccc(F)cc5)CC4)cc3)c2cc1OC(=O)c1ccc(N)cc1 was tested. Which growth did it give?
A: 25.8% (inactive)

Q: CC1(C)CC[C@]2(C(=O)N3CCNCC3)CC[C@]3(C)C(=CC[C@@H]4[C@@]5(C)CCC(=O)C(C)(C)[C@@H]5CC[C@]43C)[C@@H]2C1 was tested. Which growth did it give?
A: 106% (inactive)
